In the library only some 1.7% were active in any assay of this set; here they are far more common.
LYPLA2 inh: LYPLA2 (human) inhibition in PME1 counter-screen; 0.38% of 320,000 active; inhibition, % at 5.9 µM; AID 2177; recombinant LYPLA2, FP-Rh probe fluorescence polarization;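 active means inhibition above the screen-wide mean plus 3 SD, limit set per campaign, cut at about 26% in these data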;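 further: 0% = LYPLA2 with DMSO and 100% = wells lacking LYPLA2 enzyme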
LYPLA1 counter: LYPLA1 (human) inhibition in PME1 counter-screen. O75608. recombinant LYPLA1, FP-Rh probe fluorescence polarization. inhibition, % at 5.9 µM. 0.16% of 320,000 active. AID 2174;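 active means inhibition above the mean of all tested compounds plus 3 SD, set per campaign, cut at about 14% in these data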;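 further: inhibitors block serine hydrolase probe labeling of LYPLA1 so polarization falls; 0% = enzyme with DMSO and 100% = wells lacking LYPLA1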
PAD4 FP inh: inhibitors of human PAD4; Q9UM07; recombinant PAD4, RCA probe fluorescence polarization; inhibition, % at 6.36 µM; 0.41% of 330,000 active;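 active means percent inhibition above a cutoff equal to the mean of all tested compounds plus 3 SD, cut at about 15% in these data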;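 further: 0% = PAD4 with RCA probe and DMSO and 100% = probe without PAD4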
Target sequence (Q9UM07 whole entry, looked up): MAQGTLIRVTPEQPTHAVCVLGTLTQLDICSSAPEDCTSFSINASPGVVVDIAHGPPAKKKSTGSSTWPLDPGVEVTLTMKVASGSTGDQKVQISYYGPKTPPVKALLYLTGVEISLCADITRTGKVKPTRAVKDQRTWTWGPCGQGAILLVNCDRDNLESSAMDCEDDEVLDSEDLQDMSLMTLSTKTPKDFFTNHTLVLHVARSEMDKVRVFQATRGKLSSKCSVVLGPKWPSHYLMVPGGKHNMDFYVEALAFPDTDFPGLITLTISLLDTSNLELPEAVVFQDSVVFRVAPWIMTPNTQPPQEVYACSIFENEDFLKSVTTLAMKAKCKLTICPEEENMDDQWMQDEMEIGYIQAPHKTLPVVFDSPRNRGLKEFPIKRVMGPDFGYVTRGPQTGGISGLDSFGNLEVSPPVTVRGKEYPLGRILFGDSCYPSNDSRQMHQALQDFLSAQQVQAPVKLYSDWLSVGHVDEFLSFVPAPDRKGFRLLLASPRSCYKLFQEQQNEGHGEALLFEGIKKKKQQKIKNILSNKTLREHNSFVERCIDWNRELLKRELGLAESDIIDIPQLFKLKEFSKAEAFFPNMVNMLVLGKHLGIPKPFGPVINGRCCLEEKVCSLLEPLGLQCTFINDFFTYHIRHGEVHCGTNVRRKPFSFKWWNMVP
ZTA DNA inh: ZTA (EBV) inhibition in EBNA-1 counter-screen. 0.15% of 320,000 active. inhibition, % at 11 µM. ZTA-DNA binding, fluorescence polarization. P03206; in the data active means inhibition above about 33%
EBNA-1 inhibitor: blocks EBNA-1 binding to DNA | EBNA-1 DNA binding, fluorescence polarization | 0.34% of 300,000 active | AID 1950 | inhibition, % at 14.8 µM; in the data active means inhibition above about 28%
GSTO1 counter: GSTO1 inhibition, counter-screen for RBBP9 inhibitors; 1.1% of 300,000 active; inhibition, % at 5.96 µM; recombinant GSTO1, activity-based probe fluorescence polarization; P78417;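 active means inhibition above the campaign mean inhibition plus 3 SD, cut at about 35% in these data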;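 further: 0% = GSTO1-1 with DMSO and 100% = wells lacking GSTO1-1 enzyme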
GSTO1 inh conf: confirmation of human GSTO1 inhibitors | shares compounds with GSTO1 counter | recombinant GSTO1, probe fluorescence polarization | inhibition, % at 5.96 µM | 54% of 2,400 active;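 active means inhibition above the primary screen's cutoff, its mean inhibition plus 3 SD, cut at about 35% in these data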;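 further: loss of polarization as inhibitors block binding of rhodamine sulfonate ester activity probe; 0% = GSTO1 with DMSO and 100% = wells lacking GSTO1 enzyme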
GSTO1 recomb ABPP: GSTO1 (human) inhibition by gel ABPP; inhibition, % at 1 µM; recombinant GSTO1, gel ABPP SE-Rh probe fluorescence; shares compounds with GSTO1 counter; 30% of 130 active;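 active means inhibition of the enzyme GSTO1 above about 75%, limit read from the data; inactive means inhibition below that limit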
* hit, by the source's call; x = no result shown; ! = repeats disagree.

SMILES | LYPLA2 inh | LYPLA1 counter | PAD4 FP inh | ZTA DNA inh | EBNA-1 inhibitor | GSTO1 counter | GSTO1 inh conf | others
Nc1cc(-c2cccc([N+](=O)[O-])c2)[nH]n1 | 1.9 | 3.0 | -1.9 | -9.0 | 2.0 | 2.3 | x
COc1ccc(S(=O)(=O)n2oc(=O)cc2-c2ccccc2)cc1OC | -0.9 | -1.8 | 3.2 | 13.6 | 8.3 | 40.3* | -1.2
Cc1nc2ccccc2c(=O)n1/N=C/c1c(O)ccc2ccccc12 | 4.2 | -4.7 | -6.4 | -4.5 | -4.3 | 63.3* | 3.2
Cc1cc2c(cc1S(=O)(=O)CCC(=O)NC1CCCCC1C)OCC(=O)N2 (stereo not drawn) | -3.9 | -9.3 | 1.2 | 2.7 | 5.0 | -1.8 | x
CCOc1cc(NC(=S)NC)c(OCC)cc1NC(=O)c1cccs1 | -13.7 | -6.0 | -4.1 | -4.8 | -10.1 | 5.4 | x
COc1cc(OC)cc(-c2nc(-c3ccccc3OC)no2)c1 | 4.1 | -0.1 | 3.1 | -0.8 | 12.2 | 52.5* | 6.1
O=C(O)c1cccc(NC(=O)c2ccc3c(c2)C(=O)N(c2cccc([N+](=O)[O-])c2)C3=O)c1 | 24.2 | -0.3 | 2.4 | 6.3 | 6.7 | -7.5 | x
CCc1cc[n+](C2=C([O-])c3ccccc3C(=O)/C2=N\S(=O)(=O)c2cccs2)cc1 | 2.1 | -3.9 | 9.6 | -5.0 | -1.1 | 82.9* | 81.8*
Cc1cc(C)n2c(=O)c3ccc(Cl)cc3nc2c1C#N | -0.8 | -4.8 | -9.9 | 9.0 | -8.4 | 53.1* | 2.0
O=C(NCCN1CCOCC1)NC1(C(F)(F)F)Oc2ccc(Cl)cc2O1 (stereo not drawn) | -7.1 | -1.5 | -4.2 | -1.1 | -4.5 | 49.2* | 6.5
O=C1c2ccccc2C(=O)C12OC2c1cccc2ccccc12 (stereo not drawn) | 3.6 | -2.7 | -15.1 | -4.7 | 0.8 | 75.4* | 70.5*
CCOC(=O)C1=C(C)OC(N)=C(C#N)C1c1cc2c(cc1[N+](=O)[O-])OCO2 (stereo not drawn) | 4.7 | -2.5 | -11.1 | 0.7 | -2.2 | 46.3* | 17.0
Cc1cc(N=Cc2c(O)ccc3cc(Br)ccc23)no1 | 0.1 | 0.1 | -5.5 | 13.9 | 13.1 | 46.2* | 23.3
Cc1cc(CNC(=S)Nc2cccc(Cl)c2Cl)nn1C | 4.2 | -1.5 | 2.4 | 6.5 | -2.9 | 6.3 | x
CC1=NN(c2ccc(C)cc2C)C(=O)C1C(c1ccccc1)C1C(=O)N(c2ccc(C)cc2C)N=C1C (stereo not drawn) | 10.7 | 0.0 | 12.9 | 1.8 | 9.6 | 44.0* | 9.2
CN(C(=O)c1ccccc1Cl)c1ccccc1C(=O)NCCc1ccccc1 | -1.3 | -2.6 | -1.8 | -7.0 | 2.5 | -1.6 | x
CCN(CC)c1ccc(C2Nc3cccc4cccc(c34)N2)cc1 | -4.0 | -5.0 | -1.8 | 16.9 | 17.6 | 26.6 | x
Cc1cccc(NC(=S)NN2CCOCC2)c1C | -7.5 | 2.2 | 2.1 | -0.5 | -0.4 | 5.2 | x
O=[N+]([O-])c1ccc(/C=N/n2cnc3ccccc32)s1 | 9.2 | 3.3 | -23.2 | 0.4 | 1.7 | 55.0* | 30.6
CCOc1ccc(N(CC(=O)N2CCCCC2)S(=O)(=O)c2ccc(Cl)cc2)cc1 | -0.1 | -2.0 | 4.4 | -0.2 | -2.3 | -1.7 | x
CCOC(=O)c1ccc(N2CCN(c3ccccc3F)CC2)c(NC(=O)Nc2ccccc2)c1 | -13.6 | -24.7 | -3.0 | -7.0 | 1.7 | -18.9 | x
COc1ccc(CS(=O)(=O)CC(C)(O)c2ccccc2)cc1 (stereo not drawn) | 0.8 | -2.0 | 5.1 | 7.3 | 4.7 | 6.7 | x
CC1=C(C)/C(=N\OS(=O)(=O)c2ccc(C)cc2)C=CC1=O | 2.1 | -1.2 | -1.0 | -8.5 | -9.3 | 44.5* | 7.0
COC(=O)C1Cc2c([nH]c3ccccc23)C2(CCN(Cc3ccccc3)CC2)N1 (stereo not drawn) | 1.9 | 3.9 | 2.0 | -7.9 | 6.5 | 61.7* | 4.3
COc1ccc(O)c(/C=N/NC(=O)c2cc(=O)[nH]c3ccccc23)c1 | 7.0 | 2.7 | -5.1 | 10.9 | -0.8 | -3.2 | x
SMILES | LYPLA2 inh | LYPLA1 counter | PAD4 FP inh | ZTA DNA inh | EBNA-1 inhibitor | GSTO1 counter | GSTO1 inh conf | others
Cc1ccc(N/N=C2\CC(=O)c3ccccc32)cc1Cl | 4.7 | -0.1 | 0.4 | -3.1 | -7.0 | 48.2* | 25.9
COc1ccc(C)cc1S(=O)(=O)NC(C)c1cnn(-c2ccccn2)c1C (stereo not drawn) | 13.7 | 4.5 | -1.4 | -4.1 | 6.4 | 5.2 | x
CC(=O)C(C(C)=O)c1c(Cl)c(O)c(O)c2c(C(=O)c3ccccc3)coc12 | -1.5 | -1.5 | -0.6 | -3.1 | -17.5 | 57.9* | 7.5
CC#CC#Cc1cccc(=O)o1 | -3.5 | -0.5 | 1.3 | -1.1 | 5.7 | 81.5* | 79.9*
Oc1ccc(NCc2cccc(OCc3ccccc3)c2)cc1 | 5.6 | 1.1 | 6.1 | -4.8 | -21.2 | 81.7* | 6.1
COc1ccc(N2CCN(C3CCCN(Cc4cccc(OC)c4)C3)CC2)cc1 (stereo not drawn) | 4.2 | 1.9 | 0.0 | -3.0 | -2.0 | 5.7 | x
Cc1ccc(Cl)cc1NC(=O)CCC(=O)O | 5.7 | -1.9 | -3.1 | -4.7 | 1.8 | 63.7* | 6.5
CCOc1ccc(/C=C/C(=O)Nc2ccccc2C(F)(F)F)cc1 | 2.5 | -1.0 | 3.4 | 5.1 | 0.4 | 0.1 | x
O=C(N/N=C/c1cc(Br)c(Br)o1)c1cccnc1 | 4.7 | -2.2 | 4.0 | 1.9 | -2.8 | 44.4* | 15.3
Cc1ccc(S(=O)(=O)/N=C2/C=C(Sc3ncn[nH]3)C(=O)c3ccccc32)c(C)c1 | 31.0* | 0.6 | 15.5* | 31.1 | 5.8 | 91.2* | 92.7*
COc1cc(-c2nnc(SCc3cc(=O)oc4cc(O)c(O)cc34)o2)cc(OC)c1OC | 2.8 | -4.1 | 1.7 | -7.1 | -4.7 | 59.4* | 39.3*
O=C(N/C(=C\c1cccc(Br)c1)C(=O)N1CCOCC1)c1ccco1 | 6.9 | 1.5 | -0.4 | -3.4 | -3.0 | -4.5 | x
C=CCn1c(SCC(=O)NCCO)nc2sc(C)c(C)c2c1=O | -5.1 | -2.8 | 0.0 | 0.1 | 0.3 | -2.7 | x
CNc1ccc(Br)cc(C(=O)/C=C/c2ccc3c(c2)OCO3)c1=O | 11.5 | 5.1 | -3.1 | -8.2 | 3.0 | 54.8* | 15.6
COc1ccc(CCNC(=O)COC(=O)CNS(=O)(=O)c2ccc(SC)c([N+](=O)[O-])c2)cc1 | -4.0 | -1.4 | -4.1 | -23.4 | x | x | x
Cc1ccc[n+](-c2nc3ccccc3nc2C(=C=[N-])C#N)c1 | -3.9 | -1.1 | -20.2 | -10.2 | -1.1 | 62.5* | 35.7*!
C=CCOc1ccc(/C=N/NC(=O)CN2CCCCC2)cc1OC | -7.8 | -2.6 | -2.4 | -10.2 | 13.8 | -7.0 | x
COc1ccc(-c2nc(CN3CCC(C(=O)NCC4CCCO4)CC3)c(C)o2)cc1OC (stereo not drawn) | 0.8 | -0.6 | -2.5 | -2.4 | 2.9 | -2.3 | x
CNC(=O)COC(=O)c1cc(-c2ccco2)nc2ccccc12 | -1.6 | -2.0 | 4.5 | 5.7 | -2.1 | 39.7* | 8.9
O=C(COC(=O)C1CCN(S(=O)(=O)c2cccs2)CC1)c1ccc2c(c1)OCCO2 | 2.8 | -1.3 | 0.4 | 0.9 | 10.4 | -2.2 | x

Compound activity deposited in PubChem by The Scripps Research Institute Molecular Screening Center.
